# Sampled rows, rich in hits. Any-hit rate of the full collection: about 2.2%.
# KKLEB tox: reduces viability of KKLEB cystic fibrosis airway cells | actives 0.36% (n = 360,000) | AID 602141 | KKLEB CF airway cells viability, ATPlite luminescence, overnight; active compounds read low; cells stimulated with P. aeruginosa culture filtrate | activity change (cytotoxicity), % at 5 µM;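 active means corrected activity change at or below -50% at 5 µM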
# PPC-1+TRAIL kill: compounds killing PPC-1 cancer cells with TRAIL present (potentiator screen, no TRAIL-free arm). PPC-1 cells + TRAIL, ATPLite viability luminescence. cell killing (% activity), % at 4 µM or 5 µM. actives 0.41% (n = 220,000). AID 1443;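 active means cell killing above 50% in the first pass at 4 µM, then a duplicate retest at 5 µM averaging 50% or more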
# CF NFkB block: blocks PAF-induced NF-kB reporter in cystic fibrosis cells; KKLEB NF-kB-GFP reporter, GFP fluorescence overnight; inhibition, % at 5 µM; actives 0.86% (n = 360,000);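 active means at least 50% inhibition at 5 µM, scaled per plate between neutral and stimulator controls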;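 further: PAF is a Pseudomonas aeruginosa culture filtrate used as stimulus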
# TRAIL sens C8: caspase-8 TRAIL sensitization. NB7+C8 cells + TRAIL, ATPlite viability luminescence. inhibition (viability loss, TRAIL sensitization), % at 10 µM. actives 1% (n = 360,000). AID 624354;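 active means compounds causing at least 50% loss of cell viability in the single-dose screen, relative to plate controls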
# HIF-2a inh: blocks HIF-2a reporter activity; 786-0 RCC cells HIF-2a reporter, luciferase luminescence, overnight; inhibition, % at 18.8 µM; actives 0.72% (n = 360,000); AID 624352;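 active means inhibition of the luminescence signal of 40% or more relative to plate controls, in a single-dose primary screen at 18.75 µM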
# iPSC survival up: enhancers of human iPSC single-cell survival | hiPSC single-cell survival, ATPlite luminescence; 100% = ROCK inhibitor wells, 0% = DMSO | survival enhancement, % at 20 µM | actives 0.044% (n = 360,000) | AID 602274; in the data active means survival enhancement above about 18%;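 further: cells exposed to compounds for 16 hours before the ATP read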
# CF NFkB conf: CF NF-kB inhibition confirmation, single concentration | shares compounds with CF NFkB block | KKLEB CF airway cells, PAF-induced NF-kB-GFP fluorescence, overnight | inhibition, % at 5 µM | actives 64% (n = 1,300); in the data active means inhibition above about 40%;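 further: stimulus PAF is a Pseudomonas aeruginosa filtrate and not platelet activating factor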
# Numbers stand for hits; - = inactive; . = not tested or not shown.
SMILES,KKLEB tox,PPC-1+TRAIL kill,CF NFkB block,TRAIL sens C8,HIF-2a inh,iPSC survival up,CF NFkB conf
C=C1CCC[C@]2(C)C[C@H]3OC(=O)C(CN4CCCCC4CO)[C@H]3CC12 (some centres not stated),-,.,75.4,-,-,-,-
COc1ccc(NC(=O)Nc2nnc(-c3ccncc3)s2)cc1,-,-,58.2,-,-,-,53.2
CC(=O)Nc1ccc(Cc2nc3c([nH]2)c(=O)n(C)c(=O)n3C)cc1,.,-,.,.,.,.,.
COc1ccc(/C=N/Nc2nc(-c3cccnc3)nc3ccccc23)cc1OC,-,-,64,-,-,-,68
CC(=O)c1sc(NC(=O)CCS(=O)(=O)c2ccc(C)cc2)nc1C,-,.,56,-,-,-,-
COc1ccc(-n2cc(-c3ccccc3)c3c(N4CC(C)OC(C)C4)ncnc32)cc1 (configuration not stated),-,-,82,-,-,-,72
COc1ccc(-c2ccccc2[C@H]2[C@@H]3C=CC[C@@H](C)[C@@H]3C(=O)N2Cc2ccccc2)cc1,-,.,60,-,-,-,50
COc1c(/C=N/Nc2ccc([N+](=O)[O-])cc2[N+](=O)[O-])c(C)nn1-c1ccccc1,-,-,59.9,-,-,-,41.0
O=C(O)CCN1C(=O)/C(=C\c2ccncc2)SC1=S,-,-,-,-,-,-,.
c1ccc(CNc2ncnc3scc(-c4cccs4)c23)nc1,-,.,52,-,-,-,-
CCOC(=O)c1ccc(N2CCCCC2)c(NS(=O)(=O)c2ccc(C)cc2)c1,-,-,-,-,-,-,.
COC(=O)C(C)Oc1ccc(Cl)c(CN2OCC(C)(C)C2=O)c1 (configuration not stated),-,.,-,-,-,-,.
CC(=O)N1CC(=O)N=C1SCC(=O)Nc1nc(C)c(-c2ccccc2)s1,-,-,51,-,-,-,60
Cc1cccnc1NC(=O)Cn1nc([N+](=O)[O-])cc1C,-,-,-,-,-,-,.
CC[C@H](CO)Nc1nc(Nc2cccc(Cl)c2)c2ncn(C(C)C)c2n1,-,-,68,-,-,-,92
Cc1ccc(C)c(S(=O)(=O)N(C(=O)c2ccncc2)c2ccc(OC(=O)c3ccncc3)cc2)c1,-,-,69,-,-,-,85
Cc1ccc(S(=O)(=O)N2C[C@H]3n4c(=O)ccc(=O)n4C[C@H](OC(=O)NCc4ccccc4F)[C@@]3(O)C2)cc1,-,.,-,-,-,-,.
CC(=O)c1ccc(NC(=O)CSc2nnc(C3CC3)n2C2CC2)cc1,-,.,-,-,-,-,.
CC(C)(C)OC(=O)CC(S(=O)(=O)c1ccccc1)S(=O)(=O)c1ccccc1,-,.,86,-,-,-,-
O=C(CCC(=O)c1cccs1)OCC(=O)c1ccccc1F,-,.,-,-,-,-,.
O=C(NCCCNC(=O)c1ccco1)c1ccc(F)cc1,-,.,-,-,-,-,.
Cc1ccc(-c2cccc(C(=O)NCc3ccccc3)n2)c2ccccc12,-,-,52.7,-,-,-,-
Cc1ccc(CNc2ncnc3ccc(-c4ccoc4C)cc23)o1,-,.,74,-,-,-,97
O=[N+]([O-])c1ccc(O)c(C2CCCCC2)c1,-,.,64,-,-,-,93
CCOC(=O)c1ccc2c(c1)nc(SC/C(O)=C(\C#N)c1nc3ccccc3[nH]1)n2CC,-,-,66,-,-,-,59
SMILES,KKLEB tox,PPC-1+TRAIL kill,CF NFkB block,TRAIL sens C8,HIF-2a inh,iPSC survival up,CF NFkB conf
COc1ccccc1-c1cc(NC=O)c2ncc(-c3ccc(F)cc3)n2c1,-,.,67,-,-,-,54
CCN(CC)S(=O)(=O)c1ccc(C(=O)Nc2ccc(OCC(=O)N3CCOCC3)cc2)cc1,-,-,-,-,-,-,.
COc1cc(/C=C/C(=O)OCC(=O)N(C)C2CCS(=O)(=O)C2)ccc1OC(F)F (configuration not stated),-,.,-,-,-,-,.
COC(=O)c1nc(N)sc1-c1ccc(Cl)c(Cl)c1,-,-,-,-,-,-,.
O=C(Nc1ccc(OCC(=O)N2CCOCC2)cc1)c1cncc(Br)c1,-,-,57,-,-,-,48
Cc1cc(=O)n2[nH]c(-c3ccccc3)cc2n1,-,-,-,-,-,-,.
Cc1ccc(C(=O)NC2CCS(=O)(=O)C2)cc1S(=O)(=O)N1CCCCCC1 (configuration not stated),-,-,-,-,-,-,.
c1cncc(CNc2ncnc3ccc(-c4ccc5c(c4)OCO5)cc23)c1,-,.,-,-,-,-,-
CCC(=O)Nc1nnc(SCC(=O)NC2CCCC2)s1,-,.,-,-,-,-,.
COCOc1ccc(/C=C/C(=O)c2c(O)cc(OCOC)cc2OCOC)cc1,-,.,52,-,-,-,-
COc1cccc(-c2cc(NC=O)c3ncc(-c4ccc(C(C)=O)cc4)n3c2)c1,-,.,59,-,-,-,63
C=C1CCC[C@]2(C)C[C@H]3OC(=O)C(CNC(C)(CO)CO)[C@H]3CC12 (some centres not stated),-,.,74.7,-,-,-,-
O=C(O)c1ccc(/C=C(\c2nc3ccccc3[nH]2)c2nc3ccccc3s2)cc1,-,-,-,-,-,-,.
O=C(Nc1nnc(-c2ccncc2)s1)Nc1ccccc1F,-,-,-,-,-,-,.
N#Cc1c(-c2ccc(Cl)cc2)n(O)c2ccccc12,-,.,52,-,-,-,76
Cc1cc(C)c(O)c(CN(C)Cc2cc(Cl)cc(Cl)c2O)c1,-,.,60.3,-,-,-,74.8
O=C(O)c1ccccc1C(=O)Nc1cccc([N+](=O)[O-])c1,-,-,-,-,-,-,.
CCOc1ccc(C(=O)Nc2cccc3ncccc23)cc1Cl,-,.,-,-,-,-,.
c1ccc(-c2csc3ncnc(NCc4ccccn4)c23)cc1,-,-,-,-,-,-,.
Cc1ccc(Nc2nc(-c3cccnc3)nc3ccccc23)cc1,-,-,-,-,-,-,.
C#Cc1ccc([C@H]2C=C(C(=O)O)O[C@@H](OCCCCO)C2)cc1,-,.,-,-,-,-,.
CC(C)(C)OC(=O)N[C@@H](Cc1ccccc1)C(=O)N[C@@H](CO)[C@H](O)[C@@H]1C[C@@H]1C(=O)NC1CCCCC1,-,.,-,-,-,-,.
